Test results reported in PubChem BioAssay AID2551 (National Center for Advancing Translational Sciences (NCATS), 2010).
The campaign covered roughly 310,000 compounds. About 17,000 (5.5%) were called active. About 11% were inconclusive and are not listed. The call rests on the fitted dose curve; in most records, active means well fitted inhibition curve with a large enough effect; inconclusive means small, poorly fitted or top-dose-only effect, or effect the other way; inactive means no such curve, though single readings can be large or run the other way. The entries come from a sample that favours actives as a whole.

biological target: Nuclear receptor ROR-gamma (Mus musculus) (UniProt P51450); assay: qHTS for inhibitors of ROR gamma transcriptional activity; details: Drosophila S2 Gal4-RORgamma UAS-luciferase reporter, 20 h; series mostly up to 53.6 µM; activity change, negative = inhibition: at the top concentration; further: nearly all actives have a fitted effect of over 60% in size
Sequence (P51450 whole entry, looked up, the tested form may be a part): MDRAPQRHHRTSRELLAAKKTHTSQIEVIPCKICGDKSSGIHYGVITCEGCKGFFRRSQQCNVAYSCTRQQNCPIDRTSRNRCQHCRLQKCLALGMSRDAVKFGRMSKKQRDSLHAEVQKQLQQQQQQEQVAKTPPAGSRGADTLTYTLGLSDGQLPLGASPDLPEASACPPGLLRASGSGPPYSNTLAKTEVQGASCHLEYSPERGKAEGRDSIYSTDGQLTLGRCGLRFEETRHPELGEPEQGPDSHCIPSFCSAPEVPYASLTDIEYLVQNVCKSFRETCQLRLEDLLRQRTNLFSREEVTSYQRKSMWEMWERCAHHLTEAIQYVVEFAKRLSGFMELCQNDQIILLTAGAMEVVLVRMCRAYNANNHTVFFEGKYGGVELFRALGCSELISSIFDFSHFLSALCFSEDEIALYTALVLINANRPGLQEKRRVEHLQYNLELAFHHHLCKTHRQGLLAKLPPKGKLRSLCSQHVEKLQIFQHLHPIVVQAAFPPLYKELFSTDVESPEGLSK
How it was run: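 Drosophila Schneider cells stably carrying a metallothionein-driven Gal4 DBD–ROR gamma fusion and a UAS-Photinus luciferase reporter were exposed to compound for 1 hr, then induced with copper sulfate (700 uM final) for 20 hr at ambient temperature before luminescence reading.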
On the % scale 0 is the no-effect control and ±100 the full control effect; potency means the concentration at half of the fitted maximal effect.

Activity change, negative = inhibition, inactive:
CC(C)(C)c1ccc(C(=O)N2CCN(CCNC(=O)C(=O)Nc3ccc(F)cc3)CC2)cc1 42.6%
Cc1ccccc1CN1CCC(C(=O)Nc2ccc(Oc3cccnc3)cc2)CC1 5.98%
COc1ccccc1N1CCC(N2CCN(CC(C)(C)C)C(CCO)C2)CC1 (stereo not given) 0.126%
O=S(=O)(c1ccccc1)N(Cc1cccc(F)c1)c1ccccc1 2.19%
O=C(CN1CCC(O)(c2cccc(C(F)(F)F)c2)CC1)NCCc1ccccc1 0.0393%
Cc1c(CN2CC[C@@H](N3CCN(c4ccccn4)CC3)[C@H](O)C2)[nH]c2ccc(F)cc12 10.1%
Cc1cc(C)c2nc(SCC(=O)N(C)C3CCS(=O)(=O)C3)cc(C)c2c1 (stereo not given) -1.99%
CCOCCOC(=O)C1=C(C)NC(=O)NC1c1ccc2c(c1)OCO2 (stereo not given) 0.346%
CC(Sc1nnc(CNC(=O)c2ccccc2F)n1C)C(=O)Nc1nccs1 (stereo not given) 44.3%
N#Cc1ccccc1S(=O)(=O)N1CCN(C(=O)c2cc(-c3ccccc3)nn2-c2ccccc2)CC1 -11.5%
Cc1sc2ncn(CC(=O)NCCCC(=O)N3CCN(c4ccccc4F)CC3)c(=O)c2c1C 8.6%
CCOc1ccc(N2CC(C(=O)NCc3ccccn3)CC2=O)cc1 (stereo not given) -0.568%
CC(=O)Nc1ccc(S(=O)(=O)N2CCC(C(=O)N[C@@H](Cc3ccccc3)C(=O)O)CC2)cc1 5.02%
CCN(CC)CCn1c(N)c(S(=O)(=O)c2ccccc2)c2nc3ccccc3nc21 -4.59%
Cn1c(=O)cc(OCC(=O)N2CCN(c3ccccc3F)CC2)c2ccccc21 -6.44%
O=C(NC1CC1)C(Cc1ccccc1)NS(=O)(=O)c1ccccc1F (stereo not given) 8.43%
O=C(NC(=S)NC1CCSC1=O)c1ccccc1F (stereo not given) -29.6%
CC(O)CNCCOc1cccc(Oc2ccccc2)c1 (stereo not given) -10.9%
CCC(C)[C@H](NC(=O)N1c2ccccc2NC(=O)[C@@H]1C(C)C)C(=O)N[C@@H](Cc1ccccc1)C(=O)O (stereo not given in full) -3.74%
Cc1ccc(NC2CCCN(C(=O)CCc3cn[nH]c3)C2)cc1C (stereo not given) 14.3%
O=C(Nc1ccc(Cl)cn1)c1cnn2cccnc12 11.5%
COc1ccc(-c2noc(C(C)NS(=O)(=O)c3ccc(NC(C)=O)cc3)n2)cc1 (stereo not given) 37.7%
COc1ccc(NC(=O)C2C3CCC(O3)C2C(=O)O)cc1OC (stereo not given) -29.4%
CN(CC(=O)NCc1ccc(Cl)cc1)S(=O)(=O)c1cccs1 21.2%
CCc1nnc(NC(=O)C2CCCN2S(=O)(=O)c2ccccc2)s1 (stereo not given) 28.2%
CCC(C)C(=O)Nc1ccccc1N1CCN(c2ccc(F)cc2)CC1 (stereo not given) -20.4% [at 1.91 µM]
CCOc1cc(/C=C2\SC(N3CCCCC3)=NC2=O)ccc1O 18.1%
COc1cccc(NC(=O)NCCN2CCCCC2)c1 -0.679%
COc1ccccc1Cn1c(CO)nc2ccccc21 -33.8%
CCOc1ccc(-c2nc(N)ncc2-c2ccccc2OC)c(O)c1 28.4%
CCc1ccc(NC(=O)CS(=O)CC(=O)N2CCN(c3ccccc3F)CC2)cc1 (stereo not given) -24.2%
CCOc1cc(/C=C2\C(=N)N3N=C(C)SC3=NC2=O)ccc1OCCOc1ccccc1 26.8% [at 1.91 µM]
Cc1cc(-c2ccc(/C=N/n3cnnc3)o2)c([N+](=O)[O-])cc1C 33.2%
COc1ccc(CCn2c(=N)c(C(=O)NCC3CCCO3)cc3c(=O)n4cccc(C)c4nc32)cc1OC (stereo not given) -28%
O=C(NC1CCC(O)CC1)c1ccccc1OCc1ccc(F)cc1 (stereo not given) 4.09%
CN1CCN(c2ccc(NC(=O)c3ccc4c(c3)[nH]c(=O)n4Cc3ccc(F)cc3)cc2)CC1 16.3%
COc1ccc(-c2csc3ncnc(N4CCN(S(=O)(=O)c5ccccc5C#N)CC4)c23)cc1 0.197%
COc1ccc(C)cc1NC(=O)CNCc1cccs1 26.6%
COc1ccc(Cl)cc1C(=O)NNC(=O)c1nc2nc(C)cc(C)n2n1 -7.86%
CCC(=O)Nc1ccc(C(=O)Nc2cc(C)on2)cc1 -13.3%
O=C(Cc1nc2ccccc2[nH]c1=O)c1ccc(Cl)cc1 32.2%
COc1ccc(CN2CCN(C(=O)CCC(=O)Nc3nnc(C(C)C)s3)CC2)cc1F 21.6%
O=C(CN1CCc2cc3c(cc2C1)OCCCO3)Nc1ccccc1 -0.965%
COc1ccccc1N=Cc1c(O)c2ccccc2oc1=O -38.7%
Cc1nc(NC(=O)c2ccc3c(c2)OCCO3)ccc1Br -8.45%
CSc1ncccc1C(=O)NCc1ccccc1Cl -1.28%
Cc1cccc(NC(=O)C2CCN(C(=O)NC3CCCCC3)CC2)c1 -25.8%
CC1CCCCC1NC(=O)CCS(=O)(=O)c1ccc2c(c1)NC(=O)CO2 (stereo not given) -15.6%
COc1ccc(NS(=O)(=O)c2cc(C(=O)Nc3ccccc3C(=O)O)ccc2C)cc1 25.4%
Cc1nn(C(C)C(=O)NCCC2=CCCCC2)c(=O)c2nn(-c3ccccc3)c(C)c12 (stereo not given) -18.5%
COc1ccc(N(Cc2cc3ccc(C)cc3[nH]c2=O)S(=O)(=O)c2ccccc2)cc1 27.2%
C/C=C/C(=O)OCc1csc(CC(=O)Nc2ccccc2C)n1 -16.8%
COc1ccccc1N1CC(O)=C(c2nc3ccccc3s2)C1=N -40.9%
C/C(=N\NC(N)=S)c1cccnc1 -8.34%
Cc1cc(C)n(CC(=O)Nc2ccc([N+](=O)[O-])cc2)n1 4.43%
COc1cc2c(cc1OC)CN(CC(=O)Nc1ccc(F)cc1)CC2 -11.1%
O=C1c2ccccc2NC(c2ccccc2O)N1NS(=O)(=O)c1ccccc1 (stereo not given) -4.74%
O=C(NC(=O)c1ccccc1)NC(=O)c1ccccc1 -17.4%
O=C(CN1CCCCCC1)Nc1ccc(Cl)cc1F -20.3%
Cc1nc2sc(C(c3ccco3)N3CCOCC3)c(O)n2n1 (stereo not given) -1.57%
Cc1ccccc1CN1CCNC(=O)C1CC(=O)NCCC1=CCCCC1 (stereo not given) 6.29%
CCc1ccccc1NC(=S)Nc1cc(OC)c(NC(=O)C(C)C)cc1OC -14.6% [at 1.91 µM]
COc1ccc(NC(=O)CCCN2C(=O)C(c3ccccc3)Oc3cccnc32)cc1 (stereo not given) 25.9%
CCCC[C@]12Cc3cc(OC)c(OC)cc3C(O1)C1=C(CC3(CCCCC3)OC1=O)O2 3.02% [at 10 µM]
COc1ccc(CN(C)C(=O)c2cc(-c3ccc(C)cc3C)nc3ccccc23)c(OC)c1OC -10.5%
Cc1cc(=O)oc2c3c(cc(OCC(=O)NCCC(=O)N[C@@H](C)C(=O)O)c12)OC(C)(C)CC3 1.96%
COC(=O)c1ccc(/C=N/NC(=O)C(=O)N2CCCCCC2)cc1 -15.5%
CC(/C=C/c1ccccc1)=N\NC(=O)C1CC1(C)c1ccccc1 (stereo not given) -90.5%
COc1ccccc1/C=C/C=N/NC(=O)CN1CCN(Cc2ccccc2)CC1 -39.6%
CN(C(=O)CCNC(=O)Cn1ccc2ccccc2c1=O)c1ccc(Br)cc1 16.9%
COc1cccc2cc(C(=O)NCc3ccc(C)cc3)c(=N)oc12 -13.8%
COc1cccc(CNc2ncc(-c3ccccc3)n2C)c1 -20.9%
Cc1nc(CN(C)C(=O)CC2C(=O)NCCN2Cc2ccc(F)cc2)cs1 (stereo not given) -3.13%
Cc1cc(-c2ccc(S(=O)(=O)N3CCN(c4cccc(C(F)(F)F)c4)CC3)s2)on1 -0.982%
O=C(NCc1cc(F)cc(C(F)(F)F)c1)C1CCC(=O)N(C2CCCC2)C1 (stereo not given) 38.2%
COc1cc(/C=C2\SC(=O)NC2=O)ccc1OCc1ccc(Cl)nc1 40.1%
Cc1ccc(NS(=O)(=O)c2c(C)[nH]c(C)c2C(=O)N2CCCCC2)c(C)c1 12.8%
COC(=O)c1ccc(NC(=O)c2cc(Cl)ccc2OC)cc1 12.9%
Fc1ccc(COc2ccc(-c3nnco3)cc2)cc1 -8.22%
Cn1c(=O)c(=O)n(C)c2cc(S(=O)(=O)CCC(=O)N3CCCCC3)ccc21 -3.07%
Cc1ccc(OC(=O)c2cncc(Br)c2)c(C)c1 -23% [at 1.91 µM]
COCCOC(=O)C1=C(C)NC(=O)NC1c1cc2c(cc1Br)OCO2 (stereo not given) -4.24%
COc1cc(NC(=O)C2CC(c3ccccc3O)=NO2)c(OC)cc1Cl (stereo not given) -40.7%
CC(C)OCCCNC(=O)c1cc(Sc2ccc(F)cc2)nc2ccccc12 -7.09%

Potency, inactive:
COc1cccc(NC(=O)c2ccccc2SC)c1

Potency, active:
COc1ccc(C(=O)Nc2ccccc2C(=O)N/N=C/c2ccc(O)c(OC)c2)cc1 0.199 µM
Cc1ccnc(NC(=O)CCNS(=O)(=O)c2ccc(C)c(C)c2)c1 10 µM
C=CCn1c(-c2ccccc2OCC)n[nH]c1=S 10 µM
CCCNC(=O)c1c(N)n(-c2ccc(S(N)(=O)=O)cc2)c2nc3ccccc3nc12 12.6 µM
S=c1[nH]c(-c2cccs2)cn1-c1ccccc1 5.01 µM
COc1ccc(Nc2cc(C)nc(-n3nc(C)cc3C)n2)cc1 0.501 µM
CN(C(=O)CC1C(=O)NCCN1Cc1ccc(F)cc1Cl)C1CCCCC1 (stereo not given) 11.2 µM
CCn1c(CSCc2c(Cl)cccc2Cl)n[nH]c1=S 3.16 µM
Cc1cccc(-n2c(C)cc(/C=N/NC(N)=S)c2C)c1 3.55 µM
Cc1cc(C)nc(-n2nc(C)cc2NC(=O)c2ccc(F)cc2F)n1 0.178 µM
O=C(COC(=O)c1ccc(Oc2ccccc2)cc1)Nc1nnc(-c2ccccc2)o1 2.82 µM
COCC(C)n1c(C)cc(C(=O)COc2ccc(C)nc2[N+](=O)[O-])c1C (stereo not given) 12.6 µM
Cn1c(-c2ccco2)nc2cc3ccccc3cc21 6.31 µM
Cc1oc2c(c1C(=O)N1CCOCC1)C(=O)c1ccccc1C2=O 3.98 µM
CCCn1c(C2CCCN2c2nc(-c3ccc(OC)cc3)cs2)nc2ccccc21 (stereo not given) 2 µM
CC(NC(=S)Nc1ccc(OC(F)F)cc1)c1ccc(F)cc1 (stereo not given) 3.16 µM
Cc1ccc(S(=O)(=O)NNC(=S)NC(C)(C)C)cc1 8.91 µM
CN(C)c1nc(NN)nc(Nc2ccc(F)cc2)n1 7.94 µM
CC1=CC(C)(C)NC(=S)N1c1ccccc1 3.16 µM
COc1ccc(-c2nn(-c3ccccc3)cc2/C=N/Nc2ccccn2)cc1OC 7.08 µM
